Screen size: about 320,000 compounds; about 1,300 (0.41%) were called active. Not shown: some 3% with an inconclusive outcome. How the calls were made is not given here. The list is a sample of the results. Potency and affinity values are given separately.

A short description of the assay: growth inhibition of non-replicating M. tuberculosis (AID 488890).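 Further: plate controls were DMSO cells for no effect and high antibiotic wells for full effect.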 The settings on record: Mycobacterium tuberculosis non-replicating, at 25 µM, stronger effect = higher value.
For `N/C(=N/OC(=O)c1cccc([N+](=O)[O-])c1)c1cccc([N+](=O)[O-])c1`, the inhibition (usually the change of the read-out against control, counted positive when it falls) was determined as 18.3%.
In the case of `Cc1cccc(C(=O)O/N=C(\N)c2cccc([N+](=O)[O-])c2)c1`, the inhibition worked out at 75%.
As for `COc1ccc(C(CNC(=O)c2cccc(NC(=O)c3cccs3)c2)N2CCCC2)cc1` (stereo unspecified), the inhibition is 27.7%.
The same measure for `Cn1nc(-c2ccccn2)nc2c(=O)n(C)c(=O)nc1-2`: 74.7%.
As to `CCn1nc(-c2ccccc2)nc2c(=O)n(C)c(=O)nc1-2`, the inhibition was -28.8%.
Turning to `CC1(C)CN(c2ccc(Br)cc2Br)C1=O`, the inhibition is 8.63%.
Turning to `CCOC(=O)N1CCN(S(=O)(=O)c2ccc(C(=O)N(CCCN(C)C)c3nc4cc(OC)ccc4s3)cc2)CC1`, the inhibition is 8.58%.
As for `Oc1ccc(CNc2ccccc2F)c2cccnc12`, the inhibition turned out to be 38.5%.
The same measure for `OCc1ccc(O)c2ncccc12`: 26%; for `CCCn1c(C(C)Nc2nc(-c3ccc(C)cc3)cs2)nc2cc(Cl)c(Cl)cc21` (stereo unspecified): 17.9%; for `COc1ccccc1NC(=O)Cn1cnc2sc(C(=O)Nc3cc(OC)c(OC)c(OC)c3)c(C)c2c1=O`: -13%.
For `Cc1ccc(NC(=S)N2CCC(NC(=O)C3CCCCC3)CC2)cc1C`, the inhibition is -8.16%.
The same measure for `Cc1nn(CC(=O)NCc2cc3ccccc3[nH]2)c(C)c1[N+](=O)[O-]`: -11.5%; for `O=C(Nc1ccc(OC(=O)c2ccco2)cc1)c1ccco1`: 53.6%.
On to `O=C(CNC(=O)c1ccco1)NCC(=O)OCc1ccc(C(=O)Oc2ccc(Cl)cc2)cc1`, for which the inhibition came out at 5.36%.
The same measure for `COC(=O)c1ccc(NC(=O)c2ccc(NC(=O)c3ccco3)cc2)cc1`: 9.4%; for `O=C(CNC(=O)c1ccco1)OCc1ccc(C(=O)c2ccccc2)cc1`: 74.7%; for `O=C(CCN1C(=O)/C(=C\c2ccccc2)SC1=S)NNC(=O)c1ccccc1O`: -13.1%.
The same measure for `CN(C)CCCNC1CS(=O)(=O)CC1O` (stereo unspecified): -14.7%; for `CCOC(=O)C1=C(C)NC2=C(C(=O)CC(C)(C)C2)C1c1ccc2c(c1)CCCN2C` (stereo unspecified): 58.9%.
Then `COCCN1C(=O)/C(=C/c2c(OC)cc(OC)cc2OC)C(=O)N(c2ccccc2)C1=O`, with 2.58%; and `Cc1cccc(NC(=O)CC(=O)Nc2cccc(C)c2)c1`, with 17.8%; and `CCOC(=O)c1c(NC(C)=O)sc2c(OC)c(Br)ccc12`, with 3.98%.
`CCOC(=O)c1c(NC(C)=O)sc2c(O)c(Br)ccc12`: the inhibition was found to be 33.9%.
Consider `Cc1onc(-c2c(F)cccc2Cl)c1C(=O)N(Cc1ccccc1)C(C)C`, for which the inhibition was 7.25%.
Then `CC1CC(C)CN(S(=O)(=O)c2ccc3oc(=O)ccc3c2)C1` (stereo unspecified), with -8.91%; and `COC(=O)c1ccccc1NC(=O)CCCn1nc([N+](=O)[O-])cc1C`, with 1.55%; and `CC1CCC(NC(=O)c2cc3ccccc3cc2O)CC1` (stereo unspecified), with 38.1%.
The same measure for `COC(=O)c1cc2c(C)c(C)c3ccccn3c-2c1C(=O)OC`: 2.38%; for `CC(C)OC(=O)c1cccc2c1C(=O)c1ccccc1-2`: 1.02%.
The same measure for `Cc1cc(C(=O)CCC(=O)Nc2ncccc2C)c(C)s1`: 25.8%; for `CS(=O)(=O)N1CCc2cc(S(=O)(=O)Nc3ccc4c(c3)OCCO4)ccc21`: 5.57%; for `CCOc1ccc(C(=O)Nc2nnn(CC)n2)cc1`: -19.1%.
`CCn1nnc(NC(=O)COc2ccc([N+](=O)[O-])cc2)n1`: the inhibition was determined as 15.6%.
Regarding `Cc1ccc(OCC(=O)Nc2nnn(C)n2)c(C)c1`, the inhibition is -10.8%.
With `Cc1cccc(OCC(=O)Nc2nnn(C)n2)c1C`, the inhibition is 7.29%.
Then `NC(N)=NS(=O)(=O)c1ccc(NC(=S)NC(=O)c2ccc(Br)cc2)cc1`, with 2.25%; and `CN(C)CCC#CC1(O)c2ccccc2-c2ccccc21`, with -5.2%.
For `CCc1ccc(CNC(=O)c2ccc3nc(C4CCCCC4)oc3c2)nc1`, the inhibition stood at 56.5%.
`O=C1c2ccccc2C(=O)N1CC#CCN1CCN(C(c2ccccc2)c2ccccc2)CC1`: the inhibition was -1.98%.
The same measure for `c1ccc(Cc2nc(-c3ccccn3)no2)cc1`: 16.8%; for `c1ccc(-c2noc(C3CCCCC3)n2)nc1`: 18.3%; for `c1ccc(CCc2nc(-c3cccnc3)no2)cc1`: 20%.
On to `c1ccc(-c2noc(CC3CCCCC3)n2)cc1`, for which the inhibition is 69.6%.
Then `CC(=O)CC1=NC(C)(C)Cc2ccccc21`, with 0.57%; and `c1ccc(CNc2ccc3ccccc3n2)nc1`, with 21.1%; and `COc1cc2c(cc1NC(=O)COC(=O)C1CC(=O)N(Cc3ccco3)C1)oc1ccccc12` (stereo unspecified), with 6.37%.
On to `Cc1ccc(-n2c(-c3ccncc3)nnc2-c2cccs2)cc1`, for which the inhibition was -0.27%.
The same measure for `O=C(c1cccc([N+](=O)[O-])c1)N1CCN(c2cccc(Cl)c2)CC1`: 38.1%.
The same measure for `O=C(c1ccc([N+](=O)[O-])s1)N1CCN(c2ccccc2)CC1`: -13.2%; for `COc1ccccc1N1CCN(C(=O)c2ccc(Br)s2)CC1`: 70.2%; for `COc1ccccc1N1CCN(C(=O)c2cc(C(=O)N3CCN(c4ccccc4OC)CC3)cc([N+](=O)[O-])c2)CC1`: 12.5%.
The same measure for `NC(=O)CCn1ccc2ccccc21`: 2.82%; for `Cc1cc(C)n(C(=O)c2ccc(C)c(S(=O)(=O)N3CCCCC3)c2)n1`: -9.14%.
Take `Cc1ccc(C(C)C)cc1OCC(=O)NNC(=O)Nc1ccccc1`: the inhibition was -5.51%.
The same measure for `Cc1c(Cl)cccc1NC(=O)CNC(=O)c1ccccc1F`: 17.3%; for `COc1ccc(C(=O)NNC(=O)C(=O)Nc2ccc(C)c(Cl)c2)cc1`: 73%; for `Cc1c(Cl)cccc1NC(=O)CCC(=O)NNC(=O)c1ccccc1Cl`: 3.92%.
Then `Cc1cc(NC(=O)c2ccccc2C)ccc1NC(=O)c1ccccc1Cl`, with -10.5%; and `Cc1ccc(S(=O)(=O)NCC(=O)NCC(=O)OCc2c(F)cccc2Cl)cc1`, with -16.7%.
Turning to `COC(=O)c1c(NC(=O)c2cccc([N+](=O)[O-])c2)sc(C(N)=O)c1C`, the inhibition turned out to be 51.4%.
Then `COc1cc(/C=N/NC(=O)c2ccc(N)cc2)ccc1OC(=O)c1cccc(C)c1`, with 35.7%.
The same measure for `CCN(C(=O)COC(=O)c1cc2ccccc2cc1O)C1CCS(=O)(=O)C1` (stereo unspecified): 9.53%.
Then `CCNC(=O)/N=C1/NC(=O)C(C(C)C)O1` (stereo unspecified), with 0.48%; and `CC(C)CC(NC(N)=O)C(=O)Nc1ccc(Cl)c(Cl)c1` (stereo unspecified), with 13.8%; and `CC(C)(C)NC(=O)Cn1cc(C(=O)c2ccccc2F)c2ccccc21`, with 0.38%.
For the compound `CCCCOc1ccc(-c2nc(/C=N/c3nccs3)c(O)o2)cc1`, the inhibition stood at 62.2%.
Consider `CN=Cc1nc(-c2ccccc2)oc1O`, for which the inhibition came out at 10.9%.
The same measure for `O=C(O)CN(Cc1ccccc1)S(=O)(=O)c1ccc2c(c1)OCCO2`: -8.61%; for `CC1CN(C(=O)c2ccc(COc3ccc(C(C)C)cc3)o2)CC(C)O1` (stereo unspecified): 54.3%; for `COc1ccc(NC(C)=O)cc1NC(=O)CSc1nnc(-c2ccc(F)cc2)n1N`: -6.88%.

Source of the values: PubChem BioAssay AID488890 (Southern Research Specialized Biocontainment Screening …, 2010).
